Activity calls are given as the source filed them.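 How the source made its calls: active means fluorescence ratio normalized to control raised more than 50% in primary screen plus both repeat runs; inactive means the rest.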

This assay relates to TRPC4 beta (transient receptor potential cation channel C4), mouse. In words: activators of mouse TRPC4 channel, confirmation, cell-based, Fluo4 calcium, HEK293 TRPC4beta/mu-opioid, duplicates, 10 µM (AID 2426).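 On activation: percent rise of integrated ratio over buffer wells lacking compound which define 0%.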 Particulars: Fluo4 calcium fluorescence, at 10 µM; hits give high values.
As for `COc1ccc(C(CCNCc2ccc(N(C)C)cc2)c2ccccc2)cc1` (stereo not given), the activation was 165% (active).

For `COc1ccc(C(=O)NNC(=S)NC(=O)c2cccs2)cc1`, the result was inactive.

Regarding `Cc1cccc(C(=O)NC(=S)NNC(=O)Cc2ccccc2)c1`, the activation was 238% (active).

Take `COc1ccc(CC(=O)NCC(c2ccc(OC)cc2)N(C)C)cc1` (stereo not given): the activation was 200% (active).

As to `COc1cccc(C(=O)NC2CCCN(C3Cc4ccccc4C3)C2)c1OC` (stereo not given), the activation was 132% (active).

Regarding `NC(=O)C1CCCN(CCc2ccccc2)C1` (stereo not given), the activation is 157% (active).

As for `CNC[C@H](Cc1ccccc1)NC[C@@H](Cc1cccc2ccccc12)NCCc1ccc(C)cc1`, the activation was 228% (active).

As to `O=C(CC1C(=O)NCCN1Cc1cccc(Oc2ccccc2)c1)NCCc1ccccn1` (stereo not given), the activation was 99% (active).

With `COc1ccccc1/C=C/CN1CCCC(CCC(=O)NCc2ccccc2F)C1` (stereo not given), the activation is 98% (active).

As for `C=CCn1c(/N=C/c2ccc(N(C)C)cc2)nc2ccccc21`, the activation was 148% (active).

In the case of `Cc1oc(-c2ccccc2Cl)nc1CS(=O)CC(=O)NCCCN1CC(C)CC(C)C1` (stereo not given), the activation was 78% (active).

For `COc1ccc(CN2CCC(N(CCc3ccccc3)Cc3ccccc3)CC2)c(OC)c1`, the activation was 95% (active).

As for `O=C(NC(=S)NNC(=O)c1ccccc1[N+](=O)[O-])c1ccc(Br)cc1`, the activation was 141% (active).

On to `O=C(NC1CCN(Cc2ccccc2)CC1)C12CC3CC(CC(C3)C1)C2`, for which the activation is 166% (active).

Turning to `CCCN1CCN(C(=O)Cn2c(=O)oc3cc(S(=O)(=O)NCc4ccccc4)ccc32)CC1`, the activation is 168% (active).

With `Cn1c2ccccc2c(=O)c2c(=O)n(C3CCCCC3)c(-c3ccco3)nc21`, the result was inactive.

For the compound `OCCC1CN(Cc2ccccc2-c2ccco2)CCN1Cc1ccccc1` (stereo not given), the result was inactive.

On to `CCN1CCCC1CNS(=O)(=O)c1c(C)cc(C)cc1C` (stereo not given), for which the activation is 95% (active).

Regarding `Cc1ccc(OCC(=O)N(C)CCc2ccccn2)cc1`, the activation was 133% (active).

Regarding `CC(C)n1cnc2c(N(C)c3ccccc3)nc(N(CCN(C)C)Cc3ccccc3)nc21`, the result was inactive.

Take `CCC(=O)N1CCc2cc(Br)cc(S(=O)(=O)NCCCN(CC)Cc3ccccc3)c21`: the activation was 126% (active).

`NCCCNC(=O)c1cc2ccccc2[nH]1`: the activation was 220% (active).

With `CN(C)C(CNC(=O)Nc1cccc(Cl)c1)c1cccnc1` (stereo not given), the result was inactive.

Turning to `CN(C)C(CNC(=O)CCS(=O)(=O)c1ccccc1)c1ccccc1` (stereo not given), the activation is 77% (active).

As to `COc1c2c(cc3c1C(CC(O)Cc1ccccc1)N(C)CC3)OCO2` (stereo not given), the activation is 110% (active).

As for `CC1CN(C)C(C)c2c1oc1ccc(N)cc21` (stereo not given), the activation was 226% (active).

With `CN(C)c1ccc(C(CNC(=O)Cc2cccc3ccccc23)N(C)C)cc1` (stereo not given), the activation is 102% (active).

As to `Cc1cc(C)cc(NC(=S)N2CCN(c3ncc(C(F)(F)F)cc3Cl)CC2)c1`, the activation is 105% (active).

Consider `COC(=O)C1CCN(Cc2cn(-c3ccccc3)nc2-c2ccc3c(c2)OCO3)CC1`, for which the result was inactive.

Consider `Cc1cccc(OCCOCCN2CCNCC2)c1C`, for which the activation is 167% (active).

With `O=C1/C(=C\c2cc([N+](=O)[O-])ccc2O)SC(=S)N1Cc1ccc(Cl)cc1`, the activation was 147% (active).

Take `CCn1c(N2CCN(S(=O)(=O)CC)CC2)nc2ccccc21`: the activation was 96% (active).

Take `COc1ccc(CSCCN)cc1Cl`: the activation is 108% (active).

On to `O=C1S/C(=C\c2ccc(N3CCOCC3)o2)C(=O)N1Cc1c(F)cccc1Cl`, for which the result was inactive.

Regarding `CC(C)(C)[C@H]1C=C(C(=O)NCc2ccccc2)O[C@@H](OCc2ccc(CO)cc2)C1`, the activation is 68% (active).

In the case of `Nc1c(C(=O)c2ccccc2)sc2nsc(SCCN3CCCC3)c12`, the activation was 89% (active).

Take `O=C(CC(=O)c1c(F)cccc1Cl)c1ccccc1O`: the activation was 157% (active).

As for `Cc1ccccc1Cn1c(CN2CCc3ccccc3C2)nc2c1c(=O)n(C)c(=O)n2C`, the activation is 163% (active).

For the compound `Cc1csc2c(N3CCN(C(=O)Nc4ccc(OC(F)(F)F)cc4)CC3)ncnc12`, the activation is 75% (active).

Consider `O=S(=O)(NCCc1csc(-c2ccccc2)n1)c1cccnc1`, for which the activation is 93% (active).

The values above are taken from PubChem BioAssay.
